Source: PubChem BioAssay (NCATS)
Several values for one entry are separate records, joined by “and”; a condition that tells them apart may be missing. Equal values may be shown once. Results filed as inconclusive are left out. A call without a number means that no potency is given here. Values without a mark were called inactive. Activity calls are given as the source filed them. Calls come from the whole dose curve; as a rule, active = well fitted curve in the direction sought with a large enough effect; inconclusive = small, poorly fitted or top-dose-only effect, or another doubt; inactive = no such curve, though single readings can be large; an effect the other way counts as inactive or inconclusive.

Tests used:
[1] = Viability qHTS for spleen associated tyrosine kinase inhibitor (SYKi) naive MV4-11 cells (AID 1963823); note: nearly all actives have a fitted effect of over 40% in size
Summary of the method: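 Compounds were dispensed acoustically onto plates, MV4-11 cells (SYKi-naive) added at 500 per well, and plates incubated 72 hr at 37 C. CellTiter-Glo was added and luminescence measured after 10 min.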

[2] = Viability qHTS for spleen associated tyrosine kinase inhibitor (SYKi) drug resistant MV4-11 cells (AID 1963824); note: nearly all actives have a fitted effect of over 35% in size
Summary of the method: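 SYK-inhibitor-resistant MV4-11 AML cells were seeded at 500 per well onto compound and cultured 72 hours (37 °C, 5% CO2). CellTiter-Glo was then added, and after 10 min at room temperature, luminescence gave viability.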

[3] = Quantitative highthroughput screen to assess conditional lethalithy of NOMO1 cells grown in RPMI1640 with untreated serum (RPMI+s) (AID 1963876); note: nearly all actives have a fitted effect of over 35% in size
Summary of the method: (§1)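 Each medium arm—HPLM with 10% dialyzed FBS, or RPMI1640 with 5 mM glucose and 10% untreated or dialyzed FBS—was screened against an 11-point, 3-fold compound titration for 48 h at 37 °C, with CellTiter-Glo luminescence as endpoint.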

[4] = Quantitative highthroughput screen to assess conditional lethalithy of NOMO1 cells grown in RPMI1640 with dialyzed fetal bovine serum (RPMI+ds) (AID 1963877); note: nearly all actives have a fitted effect of over 30% in size; for Viability: series mostly up to about 46 µM
Summary of the method: as §1

[5] = Quantitative highthroughput screen to assess conditional lethalithy of NOMO1 cells grown in Human Plasma-Like Medium with dialyzed fetal bovine serum (HPLM+ds) (AID 1963878); note: nearly all actives have a fitted effect of over 35% in size
Summary of the method: as §1

[6] = Quantitative highthroughput screen to assess conditional lethalithy of P12 Ichikawa cells grown in Human Plasma-Like Medium with dialyzed fetal bovine serum (HPLM+ds) (AID 1963879); details: Potency: viability; note: nearly all actives have a fitted effect of over 35% in size; for Viability: series mostly up to about 46 µM
Summary of the method: as §1

[7] = Quantitative highthroughput screen to assess conditional lethalithy of P12 Ichikawa cells grown in RPMI1640 with dialyzed fetal bovine serum (RPMI+ds) (AID 1963880); details: Potency: P12-Ichikawa viability; note: nearly all actives have a fitted effect of over 35% in size
Summary of the method: as §1

[8] = Quantitative highthroughput screen to assess conditional lethalithy of P12 Ichikawa cells grown in RPMI1640 with untreated serum (RPMI+s) (AID 1963881); details: Potency: viability; note: nearly all actives have a fitted effect of over 35% in size; for Viability: series mostly up to about 46 µM
Summary of the method: as §1

[9] = Cellular viability qHTS for adrenocortical cancer (ACC) cell line NCI-H295R (AID 1963990); note: nearly all actives have a fitted effect of over 60% in size
Summary of the method: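 IC50 and maximal efficacy derive from four-parameter logistic modelling of titration curves, with reads scaled between DMSO-only wells (0%) and doxorubicin hydrochloride (100% inhibition). Compounds spanned up to 46 uM over 48 h.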

[10] = Quantitative highthroughput screen to assess conditional lethalithy of SEM cells grown in Human Plasma-Like Medium with dialyzed fetal bovine serum (HPLM+ds) (AID 1963882); note: nearly all actives have a fitted effect of over 35% in size; for Viability: series mostly up to about 46 µM
Summary of the method: as §1

[11] = Quantitative highthroughput screen to assess conditional lethalithy of SEM cells grown in RPMI1640 with unreated serum (RPMI+s) (AID 1963883); note: nearly all actives have a fitted effect of over 35% in size
Summary of the method: as §1

[12] = Quantitative highthroughput screen to assess conditional lethalithy of SEM cells grown in RPMI1640 with dialyzed fetal bovine serum (RPMI+ds) (AID 1963884); note: nearly all actives have a fitted effect of over 35% in size; for Viability: series mostly up to about 46 µM
Summary of the method: as §1

[13] = Cellular viability qHTS for adrenocortical cancer (ACC) cell line SW-13 (AID 1963989); details: SW-13 ACC cells viability, CellTiter-Glo, 48 h; activity (max response): hits give low values; note: nearly all actives have a fitted effect of over 65% in size;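 for activity (max response): cells grown in serum-free medium with ITS supplement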
Summary of the method: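 Luminescent ATP read-out (CellTiter-Glo, 20 min at room temperature) measured metabolically competent SW-13 cells after 48 h compound treatment. Final concentrations spanned up to 46 uM; bortezomib served as positive control.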
Potency is the fitted concentration of half-maximal effect.

Compound | Potency [1] | Potency [2] | Potency [3] | Potency [4] | Potency [5] | Potency [6] | Potency [7] | Potency [8] | Potency [9] | Potency [10] | Potency [11] | Potency [12] | activity (max response) [13] | Potency [13]
O=C(NCCCNc1nc(Nc2cccc(NC(=O)N3CCCC3)c2)ncc1I)c1cccs1 | 51.7 nM (active) | 164 nM (active) and 263 nM (active) | inactive | inactive | inactive | inactive | inactive | inactive | inactive | – | – | – | – | –
C[N+]1(C)[C@@H]2C[C@@H](OC(=O)C(O)(c3cccs3)c3cccs3)C[C@H]1[C@@H]1O[C@@H]12 | inactive | inactive | inactive | inactive | inactive | inactive | inactive | – | – | inactive | inactive | inactive | – | –
Cc1ccc2c(=O)c3cccc(CC(=O)O)c3oc2c1C | 2950 nM (active) | 0.934 µM (active) | inactive | inactive | inactive | inactive | inactive | inactive | inactive | – | – | – | -13.4% | –
CCc1cccc2c3c([nH]c12)C(CC)(CC(=O)O)OCC3 (stereo unspecified) | inactive | inactive | inactive | inactive | inactive | inactive | inactive | inactive | inactive | – | – | – | – | –
CC(C)NCC(O)c1ccc(O)c(O)c1 (stereo unspecified) | inactive | inactive | 5.9 µM (active) | 7.43 µM (active) | 4.69 µM (active) | 6.62 µM (active) | 9.35 µM (active) | 7.43 µM (active) | inactive | – | – | – | 9.6% and -17.4% | –
O=C(Nc1cccc(Cl)c1)Nc1ncc(CCNc2ncnc3ccsc23)s1 | 20.6 nM (active) | 0.0326 µM (active) | 0.296 µM (active) | 0.332 µM (active) | 0.105 µM (active) | 0.372 µM (active) | – | 0.418 µM (active) | 3.55 µM (active) | – | 0.209 µM (active) | 0.209 µM (active) | – | 28.2 µM (active)
Cc1ccc(S(=O)(=O)Nc2nc3ccccc3nc2Nc2ccc3nsnc3c2)cc1 | 10300 nM (active) | 8.2 µM (active) | 1.15 µM (active) | 1.62 µM (active) | 1.02 µM (active) | 5.75 µM (active) | – | 4.07 µM (active) | inactive | 7.24 µM (active) | – | – | 0.221% | –
OC(Cn1cncn1)(Cn1cncn1)c1ccc(F)cc1F | inactive | inactive | inactive | inactive | inactive | inactive | inactive | – | – | – | inactive | inactive | 1.07% and 11% | –
CCn1c(-c2nonc2N)nc2cnc(Oc3cccc(NC(=O)c4ccc(OCCN5CCOCC5)cc4)c3)cc21 | 517 nM (active) and 934 nM (active) | 3.66 µM (active) and 5.25 µM (active) | 5.9 µM (active) | 1.18 µM (active) | inactive | 9.35 µM (active) | – | – | – | 13.2 µM (active) | – | – | – | –
Cc1cc(CN2CCN(c3c(Br)cnc4nc(-c5ccc(N6CCN(C)CC6)cc5)[nH]c34)CC2)no1 | 23.1 nM (active) | 29.1 nM (active) and 105 nM (active) | inactive | 1.05 µM (active) | 16.6 µM (active) | 1.05 µM (active) | – | 0.935 µM (active) | 28.2 µM (active) | 0.935 µM (active) | 0.743 µM (active) | 0.743 µM (active) | – | 31.6 µM (active)
CN1C(C(=O)Nc2ccccn2)=C(O)c2sc(Cl)cc2S1(=O)=O | inactive | 16.6 µM (active) | inactive | inactive | inactive | inactive | – | inactive | inactive | inactive | inactive | inactive | -21.7% | –
CC1CNc2c(cccc2S(=O)(=O)N[C@@H](CCCN=C(N)N)C(=O)N2CC[C@@H](C)C[C@@H]2C(=O)O)C1 (stereo partly specified) | inactive | inactive | inactive | inactive | inactive | inactive | – | inactive | inactive | inactive | inactive | inactive | -14.2% | –
Cc1ccc(-n2nc(C(C)(C)C)cc2NC(=O)Nc2ccc(OCCN3CCOCC3)c3ccccc23)cc1 | 8200 nM (active) | 2.59 µM (active) | inactive | inactive | inactive | inactive | inactive | – | inactive | 10.5 µM (active) | 0.132 µM (active) | 9.35 µM (active) | -16.6% | –
COc1cc(N2CCC(O)CC2)ccc1Nc1cc(Nc2ccccc2S(=O)(=O)C(C)C)c2cc[nH]c2n1 | 16.4 µM (active) and 10.5 µM (active) | 20.6 µM (active) and 14.8 µM (active) | inactive | inactive | inactive | inactive | inactive | inactive | inactive | – | – | – | – | –
COc1cc2nccc(Oc3ccc(NC(=O)NC4CC4)c(Cl)c3)c2cc1C(N)=O | 461 nM (active) | 1.03 µM (active) | 26.4 µM (active) | 23.5 µM (active) | 18.7 µM (active) | 18.7 µM (active) | 20.9 µM (active) | – | inactive | – | – | – | – | –
O=C(O)c1ccccc1C(=O)Nc1ccc(-c2ccccc2)cc1 | inactive | inactive | inactive | inactive | inactive | inactive | inactive | inactive | inactive | – | – | – | -5.47% | –
